Our source for the binding signal values is paper PMC7862700, “An all-to-all approach to the identification of sequence-specific readers for epigenetic DNA modifications on cytosine”.

Test in all cases: DAPPL (digital affinity profiling via proximity ligation, sequencing); 10 mM Tris-HCl pH 7.5, 50 mM NaCl, 1 mM DTT, 4% glycerol, room temperature, 30 min; GST-TFs on glutathione beads, 16-mer random dsDNA library, 0.1% formaldehyde crosslink after washing; high values mean tight binding
In assay [1] the target is T1, FLI1 (Homo sapiens, UniProt Q01543 1-452).
T1 sequence: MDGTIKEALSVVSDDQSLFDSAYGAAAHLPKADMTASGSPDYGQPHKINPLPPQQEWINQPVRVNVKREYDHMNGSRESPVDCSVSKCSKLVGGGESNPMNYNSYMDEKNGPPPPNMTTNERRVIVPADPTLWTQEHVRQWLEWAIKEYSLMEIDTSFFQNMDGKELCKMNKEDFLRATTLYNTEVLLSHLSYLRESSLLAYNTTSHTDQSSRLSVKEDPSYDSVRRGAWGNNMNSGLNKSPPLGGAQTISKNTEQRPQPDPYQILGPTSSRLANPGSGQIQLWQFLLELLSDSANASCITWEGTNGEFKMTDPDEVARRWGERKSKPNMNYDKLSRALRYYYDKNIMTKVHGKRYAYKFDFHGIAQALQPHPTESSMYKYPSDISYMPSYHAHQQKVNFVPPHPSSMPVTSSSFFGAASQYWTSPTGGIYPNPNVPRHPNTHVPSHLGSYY
The following applies: protein: recombinant; tags: N-terminal GST; dsDNA, one strand shown. The procedure, abridged: (§1)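 Binding signal is given per hexamer as its read frequency for a factor divided by its frequency in the tag-only sample. GST-fused human transcription factors were expressed in yeast, captured on glutathione beads, barcoded with DNA and pooled with that sample, then incubated with 200 nmole of a 16-mer random double-stranded DNA library in Tris/NaCl/DTT/glycerol buffer for 30 min at room temperature. The pools were then washed, crosslinked, proximity-ligated, amplified by PCR and sequenced on an Illumina NextSeq500.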

For assay [2], the target named is T2, ELK1 (Homo sapiens, UniProt P19419 1-428).
T2 sequence: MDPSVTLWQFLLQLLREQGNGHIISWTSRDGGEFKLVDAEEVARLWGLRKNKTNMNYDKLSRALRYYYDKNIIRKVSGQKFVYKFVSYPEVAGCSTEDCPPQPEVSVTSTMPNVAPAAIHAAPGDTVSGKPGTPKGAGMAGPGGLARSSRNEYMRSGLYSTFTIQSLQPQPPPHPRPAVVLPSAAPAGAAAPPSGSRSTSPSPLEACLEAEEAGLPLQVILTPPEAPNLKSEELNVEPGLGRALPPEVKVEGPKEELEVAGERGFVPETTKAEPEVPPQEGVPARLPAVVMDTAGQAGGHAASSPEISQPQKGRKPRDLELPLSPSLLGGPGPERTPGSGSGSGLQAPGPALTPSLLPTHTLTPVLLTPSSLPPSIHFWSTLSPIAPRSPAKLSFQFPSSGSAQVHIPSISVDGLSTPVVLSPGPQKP
The following applies: protein: recombinant; tags: N-terminal GST; dsDNA, one strand shown. The method, boiled down: as §1

Assay [3] addresses T3, GABPA (Homo sapiens, UniProt Q06546 1-454).
T3 sequence: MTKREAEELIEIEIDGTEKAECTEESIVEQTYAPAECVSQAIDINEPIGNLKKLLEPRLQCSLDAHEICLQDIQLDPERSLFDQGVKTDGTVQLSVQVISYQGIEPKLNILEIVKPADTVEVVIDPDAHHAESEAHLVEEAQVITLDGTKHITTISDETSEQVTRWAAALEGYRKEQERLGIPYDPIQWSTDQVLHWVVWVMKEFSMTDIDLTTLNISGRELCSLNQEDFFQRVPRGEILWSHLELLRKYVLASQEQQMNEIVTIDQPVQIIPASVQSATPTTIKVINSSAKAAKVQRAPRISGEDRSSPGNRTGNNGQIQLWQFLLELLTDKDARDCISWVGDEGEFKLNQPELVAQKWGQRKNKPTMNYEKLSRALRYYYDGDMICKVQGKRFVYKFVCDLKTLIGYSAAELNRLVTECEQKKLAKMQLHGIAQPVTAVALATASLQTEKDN
The following applies: protein: recombinant; tags: N-terminal GST; dsDNA, one strand shown. The procedure, abridged:
as §1

Assay [4] addresses T4, ERG (Homo sapiens, UniProt P11308 1-479).
T4 sequence: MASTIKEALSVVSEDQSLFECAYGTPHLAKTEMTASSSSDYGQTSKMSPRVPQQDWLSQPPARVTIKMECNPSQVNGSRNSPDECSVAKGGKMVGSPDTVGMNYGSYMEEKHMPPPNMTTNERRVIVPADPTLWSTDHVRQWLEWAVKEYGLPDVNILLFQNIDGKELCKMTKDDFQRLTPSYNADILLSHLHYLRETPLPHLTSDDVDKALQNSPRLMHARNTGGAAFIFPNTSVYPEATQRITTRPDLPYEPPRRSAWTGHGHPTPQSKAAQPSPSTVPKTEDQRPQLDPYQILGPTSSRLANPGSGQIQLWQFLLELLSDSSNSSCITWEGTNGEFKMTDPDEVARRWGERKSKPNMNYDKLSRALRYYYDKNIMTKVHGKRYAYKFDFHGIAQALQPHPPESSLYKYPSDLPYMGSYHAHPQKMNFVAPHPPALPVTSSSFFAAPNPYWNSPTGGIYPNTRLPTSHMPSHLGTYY
The following applies: protein: recombinant; tags: N-terminal GST; dsDNA, one strand shown. The method, boiled down:
as §1

Assay [5] addresses ELF1 (Homo sapiens, UniProt P32519 1-619). The following applies: protein: recombinant; tags: N-terminal GST; dsDNA, one strand shown. The method, boiled down:
as §1

Assay [6] deals with T5, EHF (Homo sapiens, UniProt Q9NZC4 1-300).
T5 sequence: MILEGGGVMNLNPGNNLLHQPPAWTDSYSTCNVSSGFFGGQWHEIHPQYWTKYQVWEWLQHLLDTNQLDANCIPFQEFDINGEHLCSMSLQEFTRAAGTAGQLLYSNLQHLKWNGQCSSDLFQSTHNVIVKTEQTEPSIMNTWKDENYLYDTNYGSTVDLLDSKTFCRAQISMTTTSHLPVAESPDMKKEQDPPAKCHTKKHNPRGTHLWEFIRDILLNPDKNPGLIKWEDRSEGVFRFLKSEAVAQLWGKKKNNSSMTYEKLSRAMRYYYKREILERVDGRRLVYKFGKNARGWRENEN
The following applies: protein: recombinant; tags: N-terminal GST; dsDNA, one strand shown. The method, boiled down: as §1

Assay [7] deals with SPI1 (Homo sapiens, UniProt P17947 1-270). The following applies: protein: recombinant; tags: N-terminal GST; dsDNA, one strand shown. The method, boiled down:
as §1

Assay [8] addresses SPIB (Homo sapiens, UniProt Q01892 1-262). The following applies: protein: recombinant; tags: N-terminal GST; dsDNA, one strand shown. The method, boiled down: as §1
Assay [9] has as its target T6, ELK3 (Homo sapiens, UniProt P41970 1-407).
T6 sequence: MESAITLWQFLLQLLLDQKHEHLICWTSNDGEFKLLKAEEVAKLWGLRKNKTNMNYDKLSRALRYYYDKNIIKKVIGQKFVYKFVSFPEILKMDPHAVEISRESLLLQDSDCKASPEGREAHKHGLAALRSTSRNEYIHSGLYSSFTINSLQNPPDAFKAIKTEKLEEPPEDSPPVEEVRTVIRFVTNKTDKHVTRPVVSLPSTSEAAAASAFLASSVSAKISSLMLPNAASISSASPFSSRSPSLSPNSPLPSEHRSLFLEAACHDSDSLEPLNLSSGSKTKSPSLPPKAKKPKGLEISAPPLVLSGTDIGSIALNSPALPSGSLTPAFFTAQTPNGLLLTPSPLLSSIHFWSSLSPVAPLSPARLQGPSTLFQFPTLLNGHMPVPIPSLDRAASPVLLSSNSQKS
The following applies: protein: recombinant; tags: N-terminal GST; dsDNA, one strand shown. The procedure, abridged: as §1

In assay [10] the target is T7, FEV (Homo sapiens, UniProt Q99581 1-238).
T7 sequence: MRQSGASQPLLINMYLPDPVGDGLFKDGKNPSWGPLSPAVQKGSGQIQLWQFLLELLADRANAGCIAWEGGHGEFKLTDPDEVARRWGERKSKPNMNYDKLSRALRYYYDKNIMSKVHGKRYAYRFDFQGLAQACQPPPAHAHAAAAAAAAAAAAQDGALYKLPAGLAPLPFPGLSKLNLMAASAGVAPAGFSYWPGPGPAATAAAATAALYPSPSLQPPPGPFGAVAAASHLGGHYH
The following applies: protein: recombinant; tags: N-terminal GST; dsDNA, one strand shown. The procedure, abridged: as §1

Assay [11] addresses ETV5 (Homo sapiens, UniProt P41161 1-510). The following applies: protein: recombinant; tags: N-terminal GST; dsDNA, one strand shown. The procedure, abridged: as §1
In assay [12] the target is HSF1 (Homo sapiens, UniProt Q00613 1-529). The following applies: protein: recombinant; tags: N-terminal GST; chain copies: 3; dsDNA, one strand shown. The method, boiled down: as §1
The target of assay [13] is T8, SPIC (Homo sapiens, UniProt Q8N5J4 1-248).
T8 sequence: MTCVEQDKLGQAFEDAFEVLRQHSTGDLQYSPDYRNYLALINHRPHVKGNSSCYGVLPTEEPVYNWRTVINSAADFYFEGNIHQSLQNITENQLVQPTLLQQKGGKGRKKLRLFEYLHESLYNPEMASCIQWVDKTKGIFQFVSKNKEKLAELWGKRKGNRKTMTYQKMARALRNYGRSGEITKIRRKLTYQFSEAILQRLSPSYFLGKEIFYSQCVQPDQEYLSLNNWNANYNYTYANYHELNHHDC
The following applies: protein: recombinant; tags: N-terminal GST; dsDNA, one strand shown. The method, boiled down: as §1

In assay [14] the target is ELF4 (Homo sapiens, UniProt Q99607 1-663). The following applies: protein: recombinant; tags: N-terminal GST; dsDNA, one strand shown. The procedure, abridged: as §1
The target of assay [15] is T9, ELK4 (Homo sapiens, UniProt P28324-2 1-405).
T9 sequence: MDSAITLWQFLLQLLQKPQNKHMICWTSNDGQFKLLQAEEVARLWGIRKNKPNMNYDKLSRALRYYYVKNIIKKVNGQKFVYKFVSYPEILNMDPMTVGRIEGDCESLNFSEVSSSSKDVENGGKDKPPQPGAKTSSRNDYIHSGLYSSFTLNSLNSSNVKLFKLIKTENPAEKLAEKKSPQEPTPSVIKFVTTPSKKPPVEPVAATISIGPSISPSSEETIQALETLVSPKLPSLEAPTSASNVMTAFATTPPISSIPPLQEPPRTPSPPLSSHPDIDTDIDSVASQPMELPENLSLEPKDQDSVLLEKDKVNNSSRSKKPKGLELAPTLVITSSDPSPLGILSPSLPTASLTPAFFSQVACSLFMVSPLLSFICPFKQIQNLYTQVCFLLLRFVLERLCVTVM
The following applies: protein: recombinant; tags: N-terminal GST; dsDNA, one strand shown. The procedure, abridged:
as §1

For assay [16], the target named is T10, ETV2 (Homo sapiens, UniProt O00321 1-342).
T10 sequence: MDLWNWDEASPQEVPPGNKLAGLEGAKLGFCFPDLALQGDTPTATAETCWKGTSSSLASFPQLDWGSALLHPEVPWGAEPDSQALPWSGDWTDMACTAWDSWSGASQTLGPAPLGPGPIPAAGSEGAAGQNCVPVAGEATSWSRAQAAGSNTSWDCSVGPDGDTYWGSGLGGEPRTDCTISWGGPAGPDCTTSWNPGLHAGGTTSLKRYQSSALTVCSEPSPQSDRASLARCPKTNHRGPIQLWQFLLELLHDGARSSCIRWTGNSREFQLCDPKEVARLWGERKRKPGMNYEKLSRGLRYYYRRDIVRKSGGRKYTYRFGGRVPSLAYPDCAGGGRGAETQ
The following applies: protein: recombinant; tags: N-terminal GST; dsDNA, one strand shown. The procedure, abridged:
as §1

Assay [17] concerns the target T11, ELF3 (Homo sapiens, UniProt P78545 1-371).
T11 sequence: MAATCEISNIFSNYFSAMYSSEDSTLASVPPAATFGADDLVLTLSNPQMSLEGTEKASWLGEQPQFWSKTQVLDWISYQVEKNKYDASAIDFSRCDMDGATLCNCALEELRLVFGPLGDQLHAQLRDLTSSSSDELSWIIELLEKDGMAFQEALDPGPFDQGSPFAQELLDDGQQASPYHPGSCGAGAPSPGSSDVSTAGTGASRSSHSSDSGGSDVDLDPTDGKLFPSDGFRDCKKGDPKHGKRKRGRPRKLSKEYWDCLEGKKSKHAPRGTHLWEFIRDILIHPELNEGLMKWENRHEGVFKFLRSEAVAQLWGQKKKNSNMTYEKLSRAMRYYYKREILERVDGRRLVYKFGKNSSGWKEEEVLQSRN
The following applies: protein: recombinant; tags: N-terminal GST; dsDNA, one strand shown. The procedure, abridged:
as §1

The target in assay [18] is CRX (Homo sapiens, UniProt O43186 1-299). The following applies: protein: recombinant; tags: N-terminal GST; dsDNA, one strand shown. The method, boiled down:
as §1

Assay [19] concerns the target ETV1 (Homo sapiens, UniProt P50549 1-477). The following applies: protein: recombinant; tags: N-terminal GST; dsDNA, one strand shown. The method, boiled down:
as §1

Chain of ELF1 (P32519 whole entry): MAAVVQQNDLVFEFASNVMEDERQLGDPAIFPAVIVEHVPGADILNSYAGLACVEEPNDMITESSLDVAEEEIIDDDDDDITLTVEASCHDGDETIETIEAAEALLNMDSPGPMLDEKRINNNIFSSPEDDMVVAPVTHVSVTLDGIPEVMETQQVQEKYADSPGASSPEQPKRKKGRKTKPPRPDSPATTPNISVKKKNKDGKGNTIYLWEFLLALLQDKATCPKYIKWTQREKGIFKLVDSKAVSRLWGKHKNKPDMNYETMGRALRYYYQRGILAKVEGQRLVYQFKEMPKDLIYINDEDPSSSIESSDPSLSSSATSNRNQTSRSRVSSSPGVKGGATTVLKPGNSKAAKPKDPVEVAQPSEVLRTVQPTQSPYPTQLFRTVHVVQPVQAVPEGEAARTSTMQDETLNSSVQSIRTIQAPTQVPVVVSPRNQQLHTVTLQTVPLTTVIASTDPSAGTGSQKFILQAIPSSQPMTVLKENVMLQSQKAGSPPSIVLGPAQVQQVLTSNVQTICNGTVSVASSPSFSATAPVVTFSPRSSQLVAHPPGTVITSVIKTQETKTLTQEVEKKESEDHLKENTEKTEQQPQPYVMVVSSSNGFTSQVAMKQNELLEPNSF
Chain of CRX (O43186 whole entry): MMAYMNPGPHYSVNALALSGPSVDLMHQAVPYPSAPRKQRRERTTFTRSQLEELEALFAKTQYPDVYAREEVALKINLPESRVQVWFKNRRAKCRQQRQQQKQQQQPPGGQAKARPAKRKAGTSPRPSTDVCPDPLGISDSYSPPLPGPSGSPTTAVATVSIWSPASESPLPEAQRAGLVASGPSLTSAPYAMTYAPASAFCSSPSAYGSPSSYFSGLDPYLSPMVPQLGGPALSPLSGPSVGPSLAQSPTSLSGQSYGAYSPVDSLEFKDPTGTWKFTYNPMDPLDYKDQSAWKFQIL
Chain of HSF1 (Q00613 whole entry): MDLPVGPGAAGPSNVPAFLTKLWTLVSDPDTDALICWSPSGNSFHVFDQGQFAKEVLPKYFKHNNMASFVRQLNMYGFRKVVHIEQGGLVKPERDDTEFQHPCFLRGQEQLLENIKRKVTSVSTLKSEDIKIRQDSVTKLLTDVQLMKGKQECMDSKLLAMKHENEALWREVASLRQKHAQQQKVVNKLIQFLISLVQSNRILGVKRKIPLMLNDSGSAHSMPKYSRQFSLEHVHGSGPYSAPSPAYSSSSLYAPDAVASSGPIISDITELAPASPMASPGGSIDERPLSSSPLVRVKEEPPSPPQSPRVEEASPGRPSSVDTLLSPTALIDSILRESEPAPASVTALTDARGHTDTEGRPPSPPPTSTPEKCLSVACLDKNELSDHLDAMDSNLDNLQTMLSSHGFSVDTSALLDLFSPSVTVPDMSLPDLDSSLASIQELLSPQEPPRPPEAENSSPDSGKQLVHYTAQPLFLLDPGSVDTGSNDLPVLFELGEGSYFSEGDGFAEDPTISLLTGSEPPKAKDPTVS
Chain of ETV5 (P41161 whole entry): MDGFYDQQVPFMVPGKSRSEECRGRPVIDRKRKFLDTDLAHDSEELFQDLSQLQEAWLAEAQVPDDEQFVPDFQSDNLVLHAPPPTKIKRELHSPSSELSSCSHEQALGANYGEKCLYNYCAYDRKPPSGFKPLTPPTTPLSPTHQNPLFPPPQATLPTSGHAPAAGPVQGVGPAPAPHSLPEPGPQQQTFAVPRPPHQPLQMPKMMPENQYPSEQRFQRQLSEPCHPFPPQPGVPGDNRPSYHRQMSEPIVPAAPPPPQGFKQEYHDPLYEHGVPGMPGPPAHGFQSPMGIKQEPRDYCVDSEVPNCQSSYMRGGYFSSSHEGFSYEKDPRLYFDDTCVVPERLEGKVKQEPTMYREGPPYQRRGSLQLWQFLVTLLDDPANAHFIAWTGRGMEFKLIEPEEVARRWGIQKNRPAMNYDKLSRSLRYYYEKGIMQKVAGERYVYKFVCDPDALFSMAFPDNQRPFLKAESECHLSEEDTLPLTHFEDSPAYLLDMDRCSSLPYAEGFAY
Chain of ELF4 (Q99607 whole entry): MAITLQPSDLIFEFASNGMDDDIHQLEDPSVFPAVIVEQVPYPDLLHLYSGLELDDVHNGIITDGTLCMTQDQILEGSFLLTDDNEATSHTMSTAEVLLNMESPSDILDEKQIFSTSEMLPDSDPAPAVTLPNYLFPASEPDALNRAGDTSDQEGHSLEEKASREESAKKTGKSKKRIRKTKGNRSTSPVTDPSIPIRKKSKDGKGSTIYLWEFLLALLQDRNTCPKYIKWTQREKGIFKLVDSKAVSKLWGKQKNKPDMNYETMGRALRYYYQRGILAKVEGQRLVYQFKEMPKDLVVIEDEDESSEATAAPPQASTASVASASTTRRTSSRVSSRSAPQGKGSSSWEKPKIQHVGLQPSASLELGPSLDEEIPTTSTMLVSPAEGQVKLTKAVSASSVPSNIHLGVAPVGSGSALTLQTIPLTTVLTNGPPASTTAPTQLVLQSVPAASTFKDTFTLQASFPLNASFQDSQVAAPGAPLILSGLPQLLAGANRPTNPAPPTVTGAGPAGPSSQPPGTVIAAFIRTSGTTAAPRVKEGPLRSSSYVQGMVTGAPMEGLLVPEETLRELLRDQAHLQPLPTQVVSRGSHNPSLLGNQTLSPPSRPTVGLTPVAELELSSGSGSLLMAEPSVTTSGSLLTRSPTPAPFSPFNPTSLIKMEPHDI
Chain of ETV1 (P50549 whole entry): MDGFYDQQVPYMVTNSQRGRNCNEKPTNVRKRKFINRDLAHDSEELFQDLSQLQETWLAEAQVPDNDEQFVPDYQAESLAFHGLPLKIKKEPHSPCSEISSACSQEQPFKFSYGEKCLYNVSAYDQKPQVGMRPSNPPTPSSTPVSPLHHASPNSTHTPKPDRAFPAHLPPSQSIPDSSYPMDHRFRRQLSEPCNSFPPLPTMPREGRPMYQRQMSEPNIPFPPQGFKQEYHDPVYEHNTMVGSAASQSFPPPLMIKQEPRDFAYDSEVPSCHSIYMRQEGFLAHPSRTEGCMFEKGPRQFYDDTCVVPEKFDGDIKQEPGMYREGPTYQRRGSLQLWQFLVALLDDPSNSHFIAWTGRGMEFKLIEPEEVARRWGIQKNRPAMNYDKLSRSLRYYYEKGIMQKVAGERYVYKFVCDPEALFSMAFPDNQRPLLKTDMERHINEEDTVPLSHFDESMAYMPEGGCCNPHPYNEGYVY
Chain of SPIB (Q01892 whole entry): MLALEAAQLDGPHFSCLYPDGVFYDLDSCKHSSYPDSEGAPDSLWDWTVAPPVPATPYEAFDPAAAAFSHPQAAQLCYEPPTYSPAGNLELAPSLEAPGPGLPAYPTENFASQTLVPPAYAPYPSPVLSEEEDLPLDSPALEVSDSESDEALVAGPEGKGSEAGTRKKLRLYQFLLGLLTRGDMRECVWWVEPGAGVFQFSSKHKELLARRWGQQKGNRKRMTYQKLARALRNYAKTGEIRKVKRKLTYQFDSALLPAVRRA

With ATCCGA, the binding signal in assay [1] is 1.1 fold enrichment (6-mer frequency, TF over GST control); in [2] it was 1.17 fold enrichment (6-mer frequency, TF over GST control); in assay [3], 1.2 fold enrichment (6-mer frequency, TF over GST control); in [4] it was 1.31 fold enrichment (6-mer frequency, TF over GST control); in assay [5], 1.15 fold enrichment (6-mer frequency, TF over GST control); in assay [6], 1.17 fold enrichment (6-mer frequency, TF over GST control). For the same sequence, the binding signal in [7] is 1.08 fold enrichment (6-mer frequency, TF over GST control); in assay [8] it was 1.32 fold enrichment (6-mer frequency, TF over GST control); in assay [9], 1.32 fold enrichment (6-mer frequency, TF over GST control); in assay [10] it was 1.29 fold enrichment (6-mer frequency, TF over GST control); in assay [11], 1.2 fold enrichment (6-mer frequency, TF over GST control); in assay [12], 1.56 fold enrichment (6-mer frequency, TF over GST control). Further, the binding signal in assay [13] is 1.31 fold enrichment (6-mer frequency, TF over GST control); in assay [14], 1.13 fold enrichment (6-mer frequency, TF over GST control); in [15] it was 1.18 fold enrichment (6-mer frequency, TF over GST control); in [16], 1.24 fold enrichment (6-mer frequency, TF over GST control); in assay [17], 1.09 fold enrichment (6-mer frequency, TF over GST control); in assay [18], 2.02 fold enrichment (6-mer frequency, TF over GST control). In assay [19], the binding signal was 1.17 fold enrichment (6-mer frequency, TF over GST control).
